# For some assays here: Entries with a potency or affinity are not part of this list. The source made the active and inactive calls. Unless noted, the limit is not given here; nearly all actives have IC50 up to about 0.91 µM.
# Target: Protein kinase 7 (PK7), Plasmodium falciparum 3D7 (PF3D7_0213400) (UniProt Q7YTF7)
# Test: inhibition of Plasmodium PK7 catalytic activity – biochemical, TCAMS antimalarial set, Kinase-Glo luminescence (AID 1159587; call rule not given here)
# Settings: recombinant PfPK7, Kinase-Glo ATP depletion luminescence
# Protein kinase 7 (PK7), Plasmodium falciparum 3D7 (PF3D7_0213400), sequence (Q7YTF7 1-343): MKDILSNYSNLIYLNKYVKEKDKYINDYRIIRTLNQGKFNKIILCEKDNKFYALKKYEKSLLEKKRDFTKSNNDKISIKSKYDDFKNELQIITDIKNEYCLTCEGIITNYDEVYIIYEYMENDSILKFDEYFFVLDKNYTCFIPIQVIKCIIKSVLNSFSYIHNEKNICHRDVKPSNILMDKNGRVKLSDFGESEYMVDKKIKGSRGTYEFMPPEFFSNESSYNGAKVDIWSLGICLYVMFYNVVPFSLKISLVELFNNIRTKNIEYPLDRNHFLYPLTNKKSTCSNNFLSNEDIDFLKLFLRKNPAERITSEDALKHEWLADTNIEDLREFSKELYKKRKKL
row,Compound,outcome
1,CCc1c(CCNCCCCCCNCCc2ccc(Br)cc2)ccc(O)c1O,inactive
2,O=C(c1cc(-c2cccs2)[nH]n1)N1CCN(S(=O)(=O)c2ccc(Cl)cc2)CC1,inactive
3,Nc1nc(N)c2c(ccc3c2ccn3Cc2ccc(Cl)cc2)n1,inactive
4,CC[C@@H]([C@@H](Cc1cc2ccccc2s1)C(=O)N[C@@H](CCCCNC(=O)OCc1ccccc1)C(=O)Nc1ccccn1)N(O)C=O,inactive
5,CCc1cc(C(=O)c2cccc(C)c2)c(NC(=O)CN2CCN(C(=O)c3ccco3)CC2)s1,inactive
6,NC(=O)CCC(NC(=O)CNC(=O)Nc1cccc(C(F)(F)F)c1)C(=O)O (stereo not given),inactive
7,CCOC(=O)N/N=C/[C@H](CCc1ccccc1)NC(=O)[C@H](CC(C)C)NC(=O)c1cc2cccc(OC)c2o1,inactive
8,NC(N)=NN=Cc1c2ccccc2c(Cl)c2c(Cl)cccc12,inactive
9,NC1=NC(c2ccccc2)(c2ccccc2)C(=O)N1CC=Cc1ccccc1,inactive
10,Cc1cccc(CNc2nc(C)cc(N[C@@H](Cc3ccccc3)C(=O)NC3CCCC3)n2)c1,inactive
11,O=C(Nc1cccc(-c2ccc(-c3nc4ccccc4[nH]3)cc2)c1)Nc1ccc(F)c(F)c1F,inactive
12,O=C(Nc1ccccc1)N(Cc1cccc(-c2cccc(CNCCc3ccccc3)c2)c1)C1CCN(Cc2ccccc2)CC1,inactive
13,COc1ccc(CCN(Cc2cccs2)C(=O)c2cc3sccc3n2C)cc1OC,inactive
14,CN(C)c1ccc(-c2ccc(C(=O)NC3CCN(Cc4ccc5c(c4)OCCO5)CC3)s2)cc1,inactive
15,Clc1ccc(CNc2ccnc(NCc3cccnc3N3CCCC3)n2)c(Cl)c1,inactive
16,CN1CCC(N2CCN(Cc3cccc(-c4ccc(-c5nc6ccccc6[nH]5)cc4)c3)CC2)CC1,inactive
17,CCCCCn1c(Sc2ccc(C#N)c([N+](=O)[O-])c2)nnc1-c1cc(OC)cc(OC)c1,inactive
18,CCN(CC)C(=O)c1cccc(/C=C/c2ccc(-c3c(C)[nH]c(C)c(Cl)c3=O)cc2)c1,inactive
19,O=C(NC1CC1)c1cnc(N2CCC(c3ccccc3)CC2)c(Cl)c1,inactive
20,COc1ccc2nccc([C@@H](O)CN3CCC(NCc4cc5cccc(O)c5c(=O)[nH]4)CC3)c2c1,inactive

row,Compound,outcome
1,Cc1nc(C)c(CC(=O)Nc2ccc(-c3cccc(-c4nc5ccc(C(F)(F)F)cc5[nH]4)c3)cc2)s1,inactive
2,COc1ccc(N2CCN(c3nc(Nc4ccc(NC(C)=O)cc4)nc(N4CCCC4)n3)CC2)cc1,inactive
3,Cc1csc(-c2nc(NCCc3c(C)noc3C)ncc2-c2ccsc2)n1,inactive
4,CCOC(=O)c1cc(Cl)ccc1OCCCON1C(N)=NC(N)=NC1(C)C,inactive
5,CN(C)CCOc1cc(NC(=O)Nc2ccc(Cl)cc2C(F)(F)F)ccc1I,inactive
6,CC(O)C1CCCCN1C(=O)c1cccc(-c2ccc(-c3nc4ccc(C(F)(F)F)cc4[nH]3)cc2)c1 (stereo not given),inactive
7,Cc1cc(NC(=O)NCCN2CCC(NS(=O)(=O)c3ccc(Br)cc3)C2)c2ccccc2n1 (stereo not given),inactive
8,CN1CCN(CC(=O)Nc2cccc(-c3ccc(-c4nc5ccc(C(F)(F)F)cc5[nH]4)s3)c2)CC1,inactive
9,O=C(NC1CCN(c2ccnc(Nc3ccc(F)cc3)n2)C1)c1cc2ccccc2s1 (stereo not given),inactive
10,CC(CN)OCn1cnc2c(N)ncnc21 (stereo not given),inactive
11,COc1ccc(Nc2nccc(N3CCC(NC(=O)c4cccc(C#N)c4)C3)n2)cc1 (stereo not given),inactive
12,CCc1cn2c3c(cc(C(=O)N[C@@H](Cc4ccccc4)[C@H](O)CN[C@@H](C)CC)cc13)N(C)S(=O)(=O)CC2,inactive
13,COc1ccccc1-c1nc2nc(N)nc(N)c2nc1-c1ccccc1OC,inactive
14,COc1cc(NC(=O)CCCCCCCCN2CCN(C)CC2)c2ncccc2c1,inactive
15,CN(Cc1cccc(O)c1)C1CCN(c2cc(NC(=O)c3ccc(F)cc3)ccn2)C1 (stereo not given),inactive
16,O=C(Nc1ccc(OC(F)(F)F)cc1)Nc1ccc([N+](=O)[O-])cc1,inactive
17,CC(C)CNCc1ccc(-c2ccccc2CNC2CCN(Cc3ccccc3)CC2)cc1,inactive
18,CN1CCN(CCCN(Cc2ccc(-c3cccc(CNCc4ccc5c(c4)OCO5)c3)cc2)C(=O)NCCc2ccccc2)CC1,inactive
19,COc1cc2cc(Cc3cnc(N)nc3N)ccc2c(OC)c1OC,inactive
20,Cc1cc(N2CCC(NS(=O)(=O)c3ccc(F)cc3)CC2)nc(Nc2cccc(C#N)c2)n1,inactive

# Target: Calcium-dependent protein kinase 4 (Plasmodium falciparum (isolate 3D7)) (UniProt Q8IBS5)
# Test: PfCDPK4 kinase inhibitors, biochemical, TCAMS library (AID 1159588)
# Settings: recombinant PfCDPK4, Kinase-Glo ATP depletion luminescence
# Calcium-dependent protein kinase 4 (Plasmodium falciparum (isolate 3D7)), sequence (Q8IBS5 whole entry, looked up): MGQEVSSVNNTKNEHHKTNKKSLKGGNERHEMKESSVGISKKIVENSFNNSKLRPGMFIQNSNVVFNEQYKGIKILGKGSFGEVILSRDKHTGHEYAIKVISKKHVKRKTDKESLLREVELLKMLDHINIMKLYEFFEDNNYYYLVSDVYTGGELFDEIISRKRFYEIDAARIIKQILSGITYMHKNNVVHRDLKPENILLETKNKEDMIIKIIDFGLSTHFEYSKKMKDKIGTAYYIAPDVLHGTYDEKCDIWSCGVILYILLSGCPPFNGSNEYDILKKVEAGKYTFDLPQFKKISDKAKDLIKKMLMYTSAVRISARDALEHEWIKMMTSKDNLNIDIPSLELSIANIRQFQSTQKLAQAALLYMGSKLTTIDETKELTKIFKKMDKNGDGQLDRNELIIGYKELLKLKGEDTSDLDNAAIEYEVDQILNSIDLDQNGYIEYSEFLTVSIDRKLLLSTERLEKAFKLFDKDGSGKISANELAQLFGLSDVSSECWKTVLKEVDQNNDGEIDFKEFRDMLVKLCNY
row,Compound,outcome
1,CCc1c(CCNCCCCCCNCCc2ccc(Br)cc2)ccc(O)c1O,inactive
2,O=C(c1cc(-c2cccs2)[nH]n1)N1CCN(S(=O)(=O)c2ccc(Cl)cc2)CC1,inactive
3,Nc1nc(N)c2c(ccc3c2ccn3Cc2ccc(Cl)cc2)n1,inactive
4,CC[C@@H]([C@@H](Cc1cc2ccccc2s1)C(=O)N[C@@H](CCCCNC(=O)OCc1ccccc1)C(=O)Nc1ccccn1)N(O)C=O,inactive
5,CCc1cc(C(=O)c2cccc(C)c2)c(NC(=O)CN2CCN(C(=O)c3ccco3)CC2)s1,inactive
6,NC(=O)CCC(NC(=O)CNC(=O)Nc1cccc(C(F)(F)F)c1)C(=O)O (stereo not given),inactive
7,CCOC(=O)N/N=C/[C@H](CCc1ccccc1)NC(=O)[C@H](CC(C)C)NC(=O)c1cc2cccc(OC)c2o1,inactive
8,NC(N)=NN=Cc1c2ccccc2c(Cl)c2c(Cl)cccc12,inactive
9,NC1=NC(c2ccccc2)(c2ccccc2)C(=O)N1CC=Cc1ccccc1,inactive
10,Cc1cccc(CNc2nc(C)cc(N[C@@H](Cc3ccccc3)C(=O)NC3CCCC3)n2)c1,inactive
11,O=C(Nc1cccc(-c2ccc(-c3nc4ccccc4[nH]3)cc2)c1)Nc1ccc(F)c(F)c1F,inactive
12,O=C(Nc1ccccc1)N(Cc1cccc(-c2cccc(CNCCc3ccccc3)c2)c1)C1CCN(Cc2ccccc2)CC1,inactive
13,COc1ccc(CCN(Cc2cccs2)C(=O)c2cc3sccc3n2C)cc1OC,inactive
14,CN(C)c1ccc(-c2ccc(C(=O)NC3CCN(Cc4ccc5c(c4)OCCO5)CC3)s2)cc1,inactive
15,Clc1ccc(CNc2ccnc(NCc3cccnc3N3CCCC3)n2)c(Cl)c1,inactive
16,CN1CCC(N2CCN(Cc3cccc(-c4ccc(-c5nc6ccccc6[nH]5)cc4)c3)CC2)CC1,inactive
17,CCCCCn1c(Sc2ccc(C#N)c([N+](=O)[O-])c2)nnc1-c1cc(OC)cc(OC)c1,inactive
18,CCN(CC)C(=O)c1cccc(/C=C/c2ccc(-c3c(C)[nH]c(C)c(Cl)c3=O)cc2)c1,inactive
19,O=C(NC1CC1)c1cnc(N2CCC(c3ccccc3)CC2)c(Cl)c1,inactive
20,COc1ccc2nccc([C@@H](O)CN3CCC(NCc4cc5cccc(O)c5c(=O)[nH]4)CC3)c2c1,inactive

row,Compound,outcome
1,Cc1nc(C)c(CC(=O)Nc2ccc(-c3cccc(-c4nc5ccc(C(F)(F)F)cc5[nH]4)c3)cc2)s1,inactive
2,COc1ccc(N2CCN(c3nc(Nc4ccc(NC(C)=O)cc4)nc(N4CCCC4)n3)CC2)cc1,inactive
3,Cc1csc(-c2nc(NCCc3c(C)noc3C)ncc2-c2ccsc2)n1,inactive
4,CCOC(=O)c1cc(Cl)ccc1OCCCON1C(N)=NC(N)=NC1(C)C,inactive
5,CN(C)CCOc1cc(NC(=O)Nc2ccc(Cl)cc2C(F)(F)F)ccc1I,inactive
6,CC(O)C1CCCCN1C(=O)c1cccc(-c2ccc(-c3nc4ccc(C(F)(F)F)cc4[nH]3)cc2)c1 (stereo not given),inactive
7,Cc1cc(NC(=O)NCCN2CCC(NS(=O)(=O)c3ccc(Br)cc3)C2)c2ccccc2n1 (stereo not given),inactive
8,CN1CCN(CC(=O)Nc2cccc(-c3ccc(-c4nc5ccc(C(F)(F)F)cc5[nH]4)s3)c2)CC1,inactive
9,O=C(NC1CCN(c2ccnc(Nc3ccc(F)cc3)n2)C1)c1cc2ccccc2s1 (stereo not given),inactive
10,CC(CN)OCn1cnc2c(N)ncnc21 (stereo not given),inactive
11,COc1ccc(Nc2nccc(N3CCC(NC(=O)c4cccc(C#N)c4)C3)n2)cc1 (stereo not given),inactive
12,CCc1cn2c3c(cc(C(=O)N[C@@H](Cc4ccccc4)[C@H](O)CN[C@@H](C)CC)cc13)N(C)S(=O)(=O)CC2,inactive
13,COc1ccccc1-c1nc2nc(N)nc(N)c2nc1-c1ccccc1OC,inactive
14,COc1cc(NC(=O)CCCCCCCCN2CCN(C)CC2)c2ncccc2c1,inactive
15,CN(Cc1cccc(O)c1)C1CCN(c2cc(NC(=O)c3ccc(F)cc3)ccn2)C1 (stereo not given),inactive
16,O=C(Nc1ccc(OC(F)(F)F)cc1)Nc1ccc([N+](=O)[O-])cc1,inactive
17,CC(C)CNCc1ccc(-c2ccccc2CNC2CCN(Cc3ccccc3)CC2)cc1,inactive
18,CN1CCN(CCCN(Cc2ccc(-c3cccc(CNCc4ccc5c(c4)OCO5)c3)cc2)C(=O)NCCc2ccccc2)CC1,inactive
19,COc1cc2cc(Cc3cnc(N)nc3N)ccc2c(OC)c1OC,inactive
20,Cc1cc(N2CCC(NS(=O)(=O)c3ccc(F)cc3)CC2)nc(Nc2cccc(C#N)c2)n1,inactive
